The structures appear in SMILES notation. Screen size: about 48,000 compounds; about 13,000 (27%) showed an effect of 50% or more. The list shows a part of the results.

For this test, the system named is Wolbachia pipientis. Kind of test: Anti-Wolbachia Cell-Based Screen. The class given is functional. Also on record: scale not given: in the data most compounds retested in dose-response had high values. Conditions: 5 µM.
Turning to `CC(=O)N1CC(=O)N(c2cnn(C)c2)CC12CCN(Cc1nccs1)C2` (centres undefined), the “Percent Effect” value is -3.662%.

For `COCC1CN(Cc2ccoc2)Cc2cn(CC3CCCC3)nc21` (centres undefined), the “Percent Effect” value was -3.642%.

As to `COc1ccc(CN2CCCCC2c2n[nH]cc2-c2cc(C)no2)cc1.Cl` (centres undefined), the “Percent Effect” value is on record as 84.19%.

As for `Cc1cc(C)cc(C2(C(=O)NC(C)Cn3ccnc3)CC2)c1` (centres undefined), the “Percent Effect” value was -3.779%.

As for `O=C(CCCNC(=O)Nc1ccc(F)cc1)Nc1cn[nH]c1`, the “Percent Effect” value amounted to -3.689%.

On to `Cl.Cl.O=C(NCc1cncc2c1CCN(CC1CCOC1)C2)c1ccno1` (centres undefined), for which the “Percent Effect” value came out at 2.196%.

On to `CNC(=O)C(C)(C)CNC(=O)Nc1cc(C)ccn1`, for which the “Percent Effect” value is on record as -2.642%.

Regarding `O=c1[nH]nc2nc(N3CCOCC3)ccn12`, the “Percent Effect” value is 3.869%.

Turning to `Cn1ccc(C(=O)NC2CCN(c3ncccn3)CC2)cc1=O`, the “Percent Effect” value was 3.49%.

As for `Cc1ccc(CNc2nc(O)cc(C3CC(=O)N(C)C3)n2)cc1` (centres undefined), the “Percent Effect” value turned out to be 96.21%.

`COc1ccc(C(C(=O)O)N2CCN(C3CCCCC3)CC2)cc1OC` (centres undefined): the “Percent Effect” value is listed as -12.55%.

For `COCc1ccccc1C(=O)NS(=O)(=O)c1ccc2c(c1)CCC(=O)N2`, the “Percent Effect” value is recorded as -32.38%.

Take `CC1c2ncc(COCc3ccccn3)n2CCN1C1CCCC1.O=C(O)C(F)(F)F.O=C(O)C(F)(F)F` (centres undefined): the “Percent Effect” value was 16.64%.

Regarding `CCN(CC)c1ccc(NS(=O)(=O)c2cnn(CC)c2)cn1`, the “Percent Effect” value is listed as -19.91%.

In the case of `Cc1nc[nH]c1CN1CCCn2nc(CN3CCC(F)(F)CC3)cc2C1`, the “Percent Effect” value is given as 5.091%.

As for `NCC1CN(C(=O)c2cccc(-n3cccn3)c2)CCO1` (centres undefined), the “Percent Effect” value is listed as 12.21%.

On to `Cn1cc(CN2CC3(CCN(C(=O)c4ccoc4)C3)C2)cn1`, for which the “Percent Effect” value was 3.005%.

With `CCc1[nH]c2c(CNc3nc(C)cc(NC)n3)cc(C)cc2c1C`, the “Percent Effect” value amounted to -10.73%.

With `COc1nn(C)c2c1CCCN(S(=O)(=O)c1cccc(F)c1)C2`, the “Percent Effect” value is given as -2.811%.

In the case of `CCCOC1CCCN(C(=O)c2[nH]nc(C)c2Br)C1` (centres undefined), the “Percent Effect” value is reported as -6.367%.

As for `COc1ccc(-c2noc(-c3ccc(N4CCC[C@H]4CO)nc3)n2)cc1`, the “Percent Effect” value was -7.045%.

Regarding `COc1ccc2c(c1)CN(c1cc(N3CCCC3CO)ncn1)CC2` (centres undefined), the “Percent Effect” value is given as -11.42%.

`O=C(NC[C@]1(O)CCN(Cc2ccsc2)C[C@H]1O)c1c[nH]cn1`: the “Percent Effect” value amounted to 99.16%.

For `Cc1ccsc1C(=O)N1CC2CC1(C(=O)NCC1CC1)C2`, the “Percent Effect” value is -19.62%.

`CCc1csc(C2CCCN(C(=O)c3cc(C4CC4)[nH]n3)C2)n1` (centres undefined): the “Percent Effect” value is on record as 98.97%.

In the case of `CNc1nccc(-c2cnc3sc(C)c(C)n3c2=O)n1`, the “Percent Effect” value came out at 88.7%.

Regarding `CC(C(N)=O)N(C)CCCc1cc(-c2ccccc2)no1` (centres undefined), the “Percent Effect” value stood at -1.184%.

Turning to `CCC(C)(CNC(=O)Nc1nncs1)N1CCOCC1` (centres undefined), the “Percent Effect” value is -7.544%.

With `COCCN(C)C[C@@H]1CN(c2cc(C)nc3ccccc23)C[C@@H]1CO`, the “Percent Effect” value is given as 85.76%.

On to `CS(=O)(=O)NCCC(=O)NC1CCc2nccn2C1` (centres undefined), for which the “Percent Effect” value was found to be -6.555%.

On to `CC(C)(C)C(=O)N1CCC2(CNS(=O)(=O)c3cnccc3O2)C1` (centres undefined), for which the “Percent Effect” value turned out to be 153.5%.

`CC(NC(=O)NCCNc1ncccn1)c1cccs1` (centres undefined): the “Percent Effect” value was 10.74%.

In the case of `COc1c(Br)cccc1CCNC(=O)c1ccon1`, the “Percent Effect” value is -9.617%.

For `O=c1oc(-c2ccc(F)cc2)nn1CC1CCOC1` (centres undefined), the “Percent Effect” value is given as -10.24%.

As for `CCOc1cccc2c1OCC(C(=O)NS(=O)(=O)c1cncc(Br)c1)=C2`, the “Percent Effect” value amounted to 125.8%.

Turning to `CCCC(=O)NCC(=O)NC(c1ccc(Cl)cc1)C(F)(F)F` (centres undefined), the “Percent Effect” value is -4.192%.

Turning to `NC(=O)C1CCN(C(=O)c2cccc(OCc3cscn3)c2)CC1`, the “Percent Effect” value is given as -9.747%.

For `O=C1CCCN1C1CCCN(CCn2cc(Cl)cn2)C1` (centres undefined), the “Percent Effect” value amounted to 92.68%.

As to `CCCn1ccnc1CN1C[C@@H](NC(C)=O)[C@H](c2ccc(C)cc2)C1`, the “Percent Effect” value amounted to -5.902%.

As to `CC1CCN(C(=O)c2cc(NC(=O)c3ccccc3)n(C)n2)CC1`, the “Percent Effect” value is 70.66%.

In the case of `CCc1noc(C)c1C(=O)N(C)Cc1ncc(C)c(OC)c1C`, the “Percent Effect” value was -4.169%.

Take `COc1ccc(C(=O)N2CCC(Nc3ccc(C)nn3)CC2)c(F)c1`: the “Percent Effect” value was -2.664%.

In the case of `O=C(C[C@H]1[C@H]2CN(Cc3ccsc3)C[C@@H]12)N1CCCC1.O=C(O)C(F)(F)F`, the “Percent Effect” value is recorded as -30.77%.

On to `CC(C)=CCN1CC2(CCN(Cc3c(F)cccc3F)CC2)CC1=O`, for which the “Percent Effect” value is -3.567%.

On to `CC(C)(C)c1ncc(C(=O)NCCNS(C)(=O)=O)s1`, for which the “Percent Effect” value is recorded as 118.2%.

Consider `COc1ccc(S(=O)(=O)N2CCC(O)(CN(C)C)C2)cc1` (centres undefined), for which the “Percent Effect” value is 122.7%.

In the case of `COCCn1c(C(=O)NCC(C)C(=O)O)cc2ccccc21` (centres undefined), the “Percent Effect” value is 18.09%.

As for `O=C(c1cnc(-c2cnccn2)s1)N1CCCC1Cn1cccn1` (centres undefined), the “Percent Effect” value is on record as 93.62%.

With `COCCCN(Cc1ccncc1)C(=O)CSc1ccc(F)cc1`, the “Percent Effect” value is listed as -0.07203%.

With `CC(O)CNC(=O)NCc1ccc(N2CCNC(=O)C2)cc1` (centres undefined), the “Percent Effect” value is -1.608%.

`CNC(=O)[C@@H]1C[C@@H](NC(=O)CSc2ccccc2)CN1C1CCOCC1`: the “Percent Effect” value came out at 0.9976%.

Consider `O=C(NCc1cccnc1)N1CCC2(CC(=O)N(c3ccsc3)C2)C1.O=C(O)C(F)(F)F` (centres undefined), for which the “Percent Effect” value was determined as 89.85%.

Regarding `CCOCCn1c(=O)[nH]c2cc(C(=O)N(C)Cc3ccno3)ccc21`, the “Percent Effect” value is on record as 10.95%.

As to `OC(CNCCn1cccn1)COc1ccc(Br)cc1` (centres undefined), the “Percent Effect” value amounted to 2.37%.

For the origin of these results see ChEMBL document CHEMBL3988442, “University of Dundee, Small-Polar-MMV Screening Library” (2021).
